# About 2,000 (36%) of roughly 5,500 compounds were called active. About 18% were inconclusive and are not listed. This is one part of the list. A number with no mark means an inactive call. Cut-off read from the data, not from the text of the source: active = normalized growth mostly below about 0.91 (no sharp cut-off); inconclusive = no clear call, values can overlap the other calls; inactive = mostly above about 0.92.
# Assay: chemical genetic growth profiling, strain panel (AID 1159580);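 note: tested at 20 µM; growth read once vehicle control cultures reached saturation at 30 °C; 1 = growth at the plate median or of vehicle wells; lower values mean less growth of the strain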
# Details: S. cerevisiae deletion strains, growth OD
# [1] = locus YHR030C, strain SLT2, active compounds read low
# [2] = locus YHR079C, strain IRE1, active compounds read low
# [3] = locus YJL095W, strain BCK1, active compounds read low
# [4] = locus YJR066W, strain TOR1, active compounds read low
# [5] = locus YLR113W, strain HOG1, active compounds read low
# [6] = locus YNL183C, strain NPR1, active compounds read low
# [7] = locus YOR231W, strain MKK1, active compounds read low
# [8] = locus YPL256C, strain CLN2, active compounds read low
smiles,measurement,setting,value
COc1ccc(-c2cc(=O)c3c(O)cc(OC)cc3o2)cc1,normalized growth,[1],0.924
same,normalized growth,[2],0.925
same,normalized growth,[3],0.931
same,normalized growth,[4],0.874
same,normalized growth,[5],0.905
same,normalized growth,[6],0.887
same,normalized growth,[7],0.919
same,normalized growth,[8],0.94
COc1ccc(-c2cc(=O)c3c(O)c(OC)c(OC)c(OC)c3o2)cc1OC,normalized growth,"locus YAL021C, strain ccr4, active compounds read low",0.997
same,normalized growth,"locus YAL026C, strain drs2, active compounds read low",0.974
same,normalized growth,"locus YAL030W, strain snc1, active compounds read low",0.995
same,normalized growth,"locus YBL061C, strain skt5, active compounds read low",0.991
same,normalized growth,"locus YBR009C, strain hhf1, active compounds read low",0.965
same,normalized growth,"locus YBR023C, strain chs3, active compounds read low",1
same,normalized growth,"locus YBR171W, strain sec66, active compounds read low",0.994
same,normalized growth,"locus YBR231C, strain swc5, active compounds read low",0.976
same,normalized growth,"locus YBR279W, strain paf1, active compounds read low",0.995
same,normalized growth,"locus YCL011C, strain gbp2, active compounds read low",0.989
same,normalized growth,"locus YCL016C, strain dcc1, active compounds read low",0.996
same,normalized growth,"locus YCL069W, strain vba3, active compounds read low",1.01
same,normalized growth,"locus YCR088W, strain abp1, active compounds read low",0.997
same,normalized growth,"locus YDL005C, strain med2, active compounds read low",0.998
same,normalized growth,"locus YDL040C, strain nat1, active compounds read low",1.02
same,normalized growth,"locus YDR001C, strain nth1, active compounds read low",1
same,normalized growth,"locus YDR069C, strain doa4, active compounds read low",0.972
same,normalized growth,"locus YDR137W, strain rgp1, active compounds read low",1.2 [resistant] (active)
same,normalized growth,"locus YDR159W, strain sac3, active compounds read low",0.967
same,normalized growth,"locus YDR195W, strain ref2",1.03
same,normalized growth,"locus YDR297W, strain sur2, active compounds read low",0.988
same,normalized growth,"locus YDR334W, strain swr1, active compounds read low",1
same,normalized growth,"locus YDR335W, strain msn5, active compounds read low",1
same,normalized growth,"locus YDR392W, strain spt3, active compounds read low",0.867
same,normalized growth,"locus YEL003W, strain gim4, active compounds read low",0.994
same,normalized growth,"locus YEL037C, strain rad23, active compounds read low",0.997
same,normalized growth,"locus YEL061C, strain CIN8 (second series), active compounds read low",1.02
same,normalized growth,"locus YER015W, strain faa2, active compounds read low",0.989
same,normalized growth,"locus YER016W, strain bim1, active compounds read low",1.04
same,normalized growth,"locus YER111C, strain swi4, active compounds read low",0.987
same,normalized growth,"locus YER155C, strain BEM2 (second series), active compounds read low",0.939
same,normalized growth,"locus YFR010W, strain ubp6, active compounds read low",0.997
same,normalized growth,"locus YGL167C, strain pmr1, active compounds read low",0.992
same,normalized growth,"locus YGL173C, strain kem1, active compounds read low",0.991
same,normalized growth,"locus YGL227W, strain vid30, active compounds read low",0.99
same,normalized growth,"locus YGL240W, strain doc1, active compounds read low",0.983
same,normalized growth,"locus YGL253W, strain hxk2, active compounds read low",0.951
same,normalized growth,"locus YHR013C, strain ard1, active compounds read low",1.01
same,normalized growth,"locus YHR027C, strain rpn1, active compounds read low",1
same,normalized growth,[1],0.961
same,normalized growth,[2],0.949
same,normalized growth,"locus YHR142W, strain chs7, active compounds read low",0.953
same,normalized growth,"locus YJL092W, strain hpr5, active compounds read low",1
same,normalized growth,"locus YJL095W, strain BCK1 (second series), active compounds read low",0.992
same,normalized growth,[3],1.01
same,normalized growth,"locus YJL115W, strain asf1, active compounds read low",0.996
same,normalized growth,"locus YJL129C, strain trk1, active compounds read low",0.949
same,normalized growth,"locus YJL154C, strain vps35, active compounds read low",0.998
same,normalized growth,"locus YJL164C, strain tpk1, active compounds read low",0.995
same,normalized growth,"locus YJL166W, strain qcr8, active compounds read low",0.974
same,normalized growth,"locus YJL187C, strain SWE1, active compounds read low",0.989
same,normalized growth,[4],0.914
same,normalized growth,"locus YKL160W, strain elf1, active compounds read low",0.994
same,normalized growth,"locus YKR026C, strain gcn3, active compounds read low",0.995
same,normalized growth,"locus YKR091W, strain srl3, active compounds read low",1.03
same,normalized growth,"locus YLL001W, strain dnm1, active compounds read low",0.984
same,normalized growth,"locus YLL026W, active compounds read low",0.998
same,normalized growth,"locus YLL041C, strain sdh2, active compounds read low",1
same,normalized growth,"locus YLR027C, strain aat2, active compounds read low",0.997
same,normalized growth,[5],1
same,normalized growth,"locus YLR221C, strain rsa3, active compounds read low",0.943
same,normalized growth,"locus YLR258W, strain gsy2, active compounds read low",1
same,normalized growth,"locus YLR262C, strain YPT6 (second series), active compounds read low",0.985
same,normalized growth,"locus YLR320W, strain mms22, active compounds read low",0.975
same,normalized growth,"locus YLR342W, strain FKS1, active compounds read low",1
same,normalized growth,"locus YLR357W, strain rsc2, active compounds read low",0.972
same,normalized growth,"locus YLR370C, strain arc18, active compounds read low",0.986
same,normalized growth,"locus YLR384C, strain iki3, active compounds read low",0.974
same,normalized growth,"locus YML120C, strain ndi1, active compounds read low",0.989
same,normalized growth,"locus YMR058W, strain fet3, active compounds read low",0.815 (active)
same,normalized growth,"locus YMR125W, strain sto1, active compounds read low",1.01
same,normalized growth,"locus YMR129W, active compounds read low",1.01
same,normalized growth,"locus YMR205C, strain PFK2, active compounds read low",1
same,normalized growth,"locus YMR231W, strain pep5, active compounds read low",1
same,normalized growth,"locus YNL071W, strain lat1, active compounds read low",0.994
same,normalized growth,[6],0.944
same,normalized growth,"locus YNL209W, strain ssb2, active compounds read low",0.998
same,normalized growth,"locus YNL248C, strain rpa49, active compounds read low",0.971
same,normalized growth,"locus YNL322C, strain KRE1 (second series), active compounds read low",1
same,normalized growth,"locus YNR049C, strain mso1, active compounds read low",1.01
same,normalized growth,"locus YOR001W, strain rrp6, active compounds read low",0.94
same,normalized growth,"locus YOR070C, strain gyp1, active compounds read low",0.978
same,normalized growth,"locus YOR080W, strain dia2, active compounds read low",0.999
same,normalized growth,"locus YOR083W, strain WHI5, active compounds read low",0.991
same,normalized growth,"locus YOR106W, strain vam3, active compounds read low",0.954
same,normalized growth,[7],0.95
same,normalized growth,"locus YOR265W, strain rbl2, active compounds read low",0.993
same,normalized growth,"locus YOR270C, strain vph1, active compounds read low",0.962
same,normalized growth,"locus YOR290C, strain snf2, active compounds read low",0.994
same,normalized growth,"locus YPL051W, strain arl3, active compounds read low",0.947
same,normalized growth,"locus YPL078C, strain atp4, active compounds read low",0.979
same,normalized growth,"locus YPL106C, strain sse1, active compounds read low",0.953
same,normalized growth,"locus YPL240C, strain hsp82, active compounds read low",1.03
same,normalized growth,[8],0.971

# From PubChem BioAssay AID1159580 (chemical genetic matrix, 2015)
